A selection: hits, their analogues and other compounds. The true share with any hit is near 1.8%.
GLP1R inv ag – qHTS of GLP-1 Receptor Inverse Agonists (Inhibition Mode). Glucagon-like peptide 1 receptor (Homo sapiens), P43220. HEK293 GLP-1R CRE-luciferase, luminescence, 24 h; GLP-1R form is constitutively active. Potency, µM (doses to about 38.3 µM), for inactives: at the top dose activity change, negative = inhibition, hits mostly inhibitors. actives 1.6% (n = 410,000). AID 624417, 2012; also: % is scaled to controls: 0 for no effect and ±100 for the full control effect; nearly all actives have a fitted effect of over 55% in size
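Cells are plated, allowed 12 hours at 37 deg C, then treated with compounds for 24 hr before luciferase detection reagent is added and luminescence is read after 12 min at room temperature. The HEK293 line carries constitutively active GLP-1R with a cAMP-responsive reporter.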
PGK inhibitor – qHTS Assay to Find Inhibitors of Phosphoglycerate Kinase; Phosphoglycerate kinase, glycosomal (Trypanosoma brucei brucei), P07378; PGK/GAPDH coupled, Kinase-Glo luminescence, 60 min; Potency, µM (doses to about 57.5 µM), without a hit: at the highest dose activity change, negative = inhibition, usual class: inhibitors; actives 0.043% (n = 380,000); AID 602233, 2012; also: % is scaled to controls: 0 for no effect and ±100 for the full control effect; nearly all actives have a fitted effect of over 60% in size
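Recombinant glycosomal PGK reaction used 1,3-bisphosphoglycerate generated in-well by GAPDH (100nM final) in 100mM TEA pH 7.6, 5mM MgCl2, 0.01% Tween-20. After 60 minutes at room temperature, ATP was read by Kinase-Glo Plus luminescence end-point.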
GLP1R cytotox – qHTS of GLP-1 Receptor Inverse Agonists: Cytotox Screen | HEK293 cAMP-luciferase reporter cells, luminescence, 24 h | AID 624418, 2012 | Potency, µM (highest dose often 38.3 µM), for inactives: at the highest dose activity change, negative = inhibition, most hits filed as inhibitors | actives 0.13% (n = 410,000);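 also: loss of luciferase light is scored as toxicity; % is scaled to controls: 0 for no effect and ±100 for the full control effect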
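Here, cytotoxicity is scored as loss of luminescence. The MLSMR collection was tested on cells seeded in medium containing 10% Nu serum, with a 24 hr compound exposure preceded by 12 hours of culture.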
Pin1 inh – qHTS Assay to Find Inhibitors of Pin1 | Pin1 FP peptide displacement, HiFluor488, 10 min | Potency, µM (doses to about 115 µM), for inactives: at the highest dose activity, negative = inhibition, hits mostly inhibitors | actives 0.009% (n = 390,000) | AID 504891, 2011; active = well fitted inhibition curve with a large enough effect in the polarisation, with a control signal flat, not every such curve was filed as active; inconclusive = small, poorly fitted or top-dose-only effect, or effect the other way, or a change in a side signal; inactive = no such curve, though single readings can be large or run the other way; the % refers to the polarisation; also: % is scaled to controls: 0 for no effect and ±100 for the full control effect
Target sequence (Q13526 whole entry, looked up): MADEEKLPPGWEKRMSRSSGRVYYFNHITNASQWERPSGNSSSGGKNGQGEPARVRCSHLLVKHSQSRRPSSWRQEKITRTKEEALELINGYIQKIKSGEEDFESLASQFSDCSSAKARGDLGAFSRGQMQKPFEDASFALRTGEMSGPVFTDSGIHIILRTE
Tb PFK inh – qHTS Assay to Find Inhibitors of T. brucei phosphofructokinase. actives 0.17% (n = 330,000). Potency, µM (highest dose often 57.5 µM), for the others: top-dose activity, negative = inhibition, most hits filed as inhibitors. ATP-dependent 6-phosphofructokinase (Trypanosoma brucei brucei), O15648. T. brucei PFK, ADP-Glo luminescence;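 also: 0% = uninhibited 1x PFK enzyme wells and -100% = no-enzyme wells; nearly all actives have a fitted effect of over 60% in size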
Target sequence (O15648 whole entry, looked up): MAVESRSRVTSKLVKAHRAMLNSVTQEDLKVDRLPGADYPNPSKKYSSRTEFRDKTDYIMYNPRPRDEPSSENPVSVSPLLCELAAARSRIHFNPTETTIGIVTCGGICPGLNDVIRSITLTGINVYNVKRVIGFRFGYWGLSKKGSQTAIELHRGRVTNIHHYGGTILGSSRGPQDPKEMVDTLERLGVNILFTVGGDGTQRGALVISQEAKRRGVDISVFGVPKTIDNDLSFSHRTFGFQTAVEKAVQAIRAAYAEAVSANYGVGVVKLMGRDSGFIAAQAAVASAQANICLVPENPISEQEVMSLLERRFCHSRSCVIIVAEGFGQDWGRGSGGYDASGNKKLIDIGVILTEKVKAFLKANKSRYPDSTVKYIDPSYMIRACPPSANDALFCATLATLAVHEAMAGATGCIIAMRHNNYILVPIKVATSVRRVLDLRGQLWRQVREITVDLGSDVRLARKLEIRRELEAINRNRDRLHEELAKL
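1.25 nM PFK with 0.5 mM F6P and 0.1 mM ATP in 0.1 M TEA pH 8.0, 5 mM MgCl2, incubated 45 min at room temperature; ADP measured by ADP-Glo luminescence; compounds titrated up to 57 uM.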
GLP-1R agonist – qHTS of GLP-1 Receptor Agonists. Glucagon-like peptide 1 receptor (Homo sapiens), P43220. actives 0.007% (n = 380,000). Potency, µM (titrated, usually from 45.6 µM), inactives show at the top dose activation, most hits filed as activators. AID 624172, 2012. HEK293 GLP-1R CRE-luciferase, luminescence, 4-6 h; cells express a hypersensitive GLP-1R form; also: % of control where 0% means no effect
* = called active by the depositor; i = inactive; ? = inconclusive; nt = no result shown; [ ] = dose if it differs, or a comment. Unless noted, calls follow the shape of the dose curve; as a rule, active = well fitted curve in the direction sought with a large enough effect; inconclusive = small, poorly fitted or top-dose-only effect, or another doubt; inactive = no such curve, though single readings can be large; an effect the other way counts as inactive or inconclusive. Potency is read from the fitted curve at half-maximal effect.

SMILES	GLP1R inv ag	PGK inhibitor	GLP1R cytotox	Pin1 inh	Tb PFK inh	GLP-1R agonist
COc1ccc(OCC(=O)Nc2cc(-c3nc4ccccc4o3)ccc2Cl)cc1	21.7%	i	-1.3%	1.2%	nt	nt
Oc1ccc(CNc2ccc(F)cc2F)c2cccnc12	nt	nt	nt	4.5%	nt	nt
COc1ccc2ccccc2c1-c1sc(Nc2ccccc2)n[n+]1-c1ccc(F)cc1	?	i	5.01µM*	-2.8%	0.3%	-2.4%
CC(=O)Nc1cccc(NC(=O)Cn2cnc3c(oc4ccccc43)c2=O)c1	26.0%	-8.8%	-7.2%	-1.7%	nt	nt
CCOC(=O)c1c(C)nc2sc(C(=O)Nc3ccc(C(C)=O)cc3)c(N)c2c1-c1ccc(OC)cc1	8.91µM*	3.3%	339.6%	24.9%	0.7%	3.7%
c1nc(N2CCC(N3CCCC3)CC2)c2cc(-c3ccc4c(c3)OCO4)ccc2n1	nt	nt	nt	2.5%	nt	nt
CCOC(=O)c1[nH]c(C)c(CCC(=O)NCc2ccc(OC)cc2)c1C	-1.5%	i	6.5%	-3.0%	nt	nt
COc1cc(Cl)c(C)cc1NC(c1ccccc1)c1nnc(-c2ccccc2Cl)o1 (stereo not given)	?	i	2.1%	7.5%	nt	nt
COc1ccc2noc3c2c1C(=O)c1ccccc1-3	?	-18.8%	?	?	nt	12.2%
CCN1C(=O)[C@H]2[C@@H](c3ccc(C(F)(F)F)cc3)N[C@]3(CCCN(Cc4ccc(Cl)cc4)C3=O)[C@H]2C1=O	10µM*	-4.1%	4.6%	nt	nt	-5.1%
Nc1nonc1-n1nnc(C(=O)N/N=C/C=C/c2ccccc2)c1CSC1=NCCS1	7.94µM*	5.1%	?	48.2%	0.0%	0.6%
C/C(=C(\CCO)SSCC1CCCO1)N(C=O)Cc1cnc(C)nc1N (stereo not given)	nt	nt	nt	nt	nt	-0.7%
CCOc1ccc(NC(=O)Cn2c(=O)n(-c3ccccc3)c(=O)c3c4c(sc32)CCCC4)cc1	6.4%	1.9%	-3.1%	0.0%	nt	-0.5%
O=C(c1ccc(OC2CCN(CCc3ccccc3)CC2)cc1)N1CCCCC1CCCO (stereo not given)	11.2µM*	-7.5%	-9.8%	2.3%	?	-4.5%
COc1cccc(NC(=O)CN(C)C(=O)C(Sc2ccccc2)c2ccccc2)c1 (stereo not given)	11.2µM*	-0.3%	-10.1%	0.9%	-1.2%	4.9%
CCOC(=O)c1cccc(NC(=S)NCc2ccc(C)cc2)c1	7.94µM*	-5.0%	-31.7%	-0.6%	-2.2%	7.2%
Cc1ccc(C2=N/C(=C/N3CCOCC3)C(=O)O2)cc1	60.8%	8.2%	19.0%	-8.7%	3.0%	5.8%
O=C1N[C@@H](Cc2ccccc2)C(=O)N2[C@@H]3N(S(=O)(=O)c4ccccc4)c4ccccc4[C@]3(Br)C[C@@H]12	10µM*	-6.7%	16.4%	13.0%	nt	2.0%
CCC(C)Sc1cc(-c2nc3cc(C)ccn3c2NC2CCCCC2)ccc1OC (stereo not given)	?	i	13.8%	?	7.5%	-4.5%
CCn1c2ccccc2c2cc(NC(=O)N3CCCCC3)ccc21	10µM*	-11.1%	-8.2%	nt	nt	17.0%
O=C(Cc1cccc2ccccc12)NCC(=O)N1CCN(CC(=O)Nc2ccc(F)cc2)CC1	-19.6%	i	-2.5%	nt	nt	3.4%
CC(C)(C)c1ccc(C(=O)N2CCC(=O)N([C@H](COCc3ccccc3)Cc3ccccc3)CC2)cc1	10µM*	nt	?	nt	nt	-3.7%
CN(C)CCNC(=O)c1coc(=O)c(Br)c1	78.6%	2.5%	-2.7%	-13.3%	0.6%	-7.7%
Cn1c(=O)c2ccccc2n2c(CCC(=O)N3CCN(c4cccc(Cl)c4)CC3)nnc12	-20.5%	-3.2%	3.4%	1.0%	nt	nt
c1ccc(-n2cc(CN3CCCC3)c(-c3ccc4c(c3)OCO4)n2)cc1	?	-2.4%	-5.9%	0.3%	-3.5%	-0.8%
SMILES	GLP1R inv ag	PGK inhibitor	GLP1R cytotox	Pin1 inh	Tb PFK inh	GLP-1R agonist
COc1ccc(CC(=O)Nc2oc(-c3ccccc3)c(-c3ccccc3)c2C#N)cc1OC	2.24µM*	-2.6%	-12.7%	16.4%	-2.4%	-0.7%
Cc1ccc(C)c(NC(=S)c2ccc3ccccc3n2)c1	5.62µM*	i	2.82µM*	0.7%	-2.8%	3.9%
COC(=O)CN1C(=O)CSc2ccc(S(=O)(=O)Nc3ccc(Cl)cc3C)cc21	?	i	-1.4%	-0.9%	nt	nt
CCOc1ccc(C(=O)NCC(c2ccc3c(c2)OCO3)N2CCN(c3ccccc3F)CC2)cc1 (stereo not given)	3.3%	i	0.0%	6.8%	nt	nt
CC(C)C(=O)NCCc1nc2ccccc2n1CCCOc1ccc(Cl)cc1	?	10.9%	?	-8.9%	-9.4%	8.3%
CCOc1ccc(NC(=O)CN2CCN(CC(=O)Nc3ccc(N(CC)CC)cc3)CC2)cc1	-2.6%	-1.5%	-6.3%	-0.9%	nt	nt
c1ccc2c(-c3cncc4ccccc34)cncc2c1	2µM*	-7.3%	-6.7%	-0.6%	nt	3.7%
CCc1c(C)sc2c1CCN(C(=O)Nc1cc(OC)c(OC)c(OC)c1)C2c1ccccc1 (stereo not given)	10µM*	-6.1%	-4.8%	-0.5%	nt	nt
CN(C)C(=O)c1cccc(COc2ccc(N3C(N)=NC(N)=NC3(C)C)cc2Cl)c1	2.24µM*	-3.0%	-9.7%	nt	nt	7.6%
CCN(CC)S(=O)(=O)c1cccc(NC(=O)CCNC(=O)NC23CC4CC(CC(C4)C2)C3)c1	10µM*	i	11.3%	-11.0%	3.3%	2.9%
COc1ccc(NC(=O)c2sccc2-n2cccc2)cc1	?	8.9%	13.3%	-8.7%	-0.9%	-4.9%
CN(c1ccccc1)S(=O)(=O)c1cccc(NC(=O)CSc2ncc(C(F)(F)F)cc2Cl)c1	10µM*	-0.8%	9.8%	16.1%	-0.7%	-3.9%
COc1ccc(NC(=O)COCc2cc(-c3ccco3)on2)cc1Cl	12.8%	6.2%	0.4%	5.3%	nt	nt
CCOc1ccc(NC(=O)C2C3CC/C=C\CCC32)cc1 (stereo not given)	-26.8%	0.8%	-5.5%	-1.9%	2.0%	5.3%
CCOc1ccccc1NC(=O)N1CCc2c(sc3c2CCCC3)C1c1ccccc1 (stereo not given)	?	-9.0%	9.4%	-4.2%	nt	nt
Cc1ccc(C(CNS(=O)(=O)c2ccc(C)cc2)N2CCN(C)CC2)cc1 (stereo not given)	?	-4.9%	2.6%	-24.6%	2.8%	6.0%
